# Out of some 53,000 sequences screened, about 3,700 (7%) were called active. Only a selection was taken, and actives are over-represented in it overall. Values without a mark were called inactive.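 The calls were made as follows: active = gene knockdowns whose robust z-score for IL-1 alpha signal is at least 2 or at most -2, so actives lie on both sides; inactive = the rest.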
# Experiment: Components of the Cytosolic LPS Sensing Pathway: Gene Identification via Genome-wide siRNA Screen;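 also: robust z of the log signal after scaling to non-targeting control siRNA wells of the plate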
# Conditions: RAW264.7 macrophages, IL-1a HTRF, actives lie on both sides, screened at 100 nM (by protocol), cells primed 5 h with Pam3CSK4 first
# Method in brief: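 Cells (RAW264.7, 1×10^4 per well) were transfected with siRNA at 100 nM and cultured 48h at 37 degrees C. Pam3CSK4 was added for 5 hours; LipidA transfection followed for 24 hour. IL-1a was then measured by HTRF.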
row,Sequence,z-score
1,CCACAGACAGUUAUUACUGTT against Adgre1,-1
2,GGAAUUCAGUGAAUGUCAUTT against Gapvd1,-2.28 (active)
3,GCGCGUCAUAAAAAGCAUATT against Lhx6,1.17
4,GGCAGAUGAUGGUCCAUGCTT against Tfpi,-1.63
5,GCAGAGUCACCUUACUAACTT against Fam122b,-0.0407
6,GGUGGGUCAAUGAUCCAGGTT against Fabp9,-2.11 (active)
7,GGUAUUAGAAAUCCUGAUCTT against Pias2,-0.716
8,GGUAACAUCUCCAUCAGCCTT against Nxph3,0.34
9,GGUGGCCAAACAGGAAAAGTT against Fau,0.91
10,GGAGACAUUGCUAUAUAUGTT against Hmgcs1,-0.207
11,CGGGUGCUAAAAUGUCUAUTT against Khdrbs2,2.81 (active)
12,GGUCCUUUUUUCAACCAGCTT against Sh3gl1,-0.259
13,GGGAUGCUGUCUUCUGUCATT against Prex1,-3.39 (active)
14,CGAUGGUGAUUAUCUAAAATT against Tm4sf4,-0.0694
15,GGGAGUUGUAGUAUUAGUATT against Zfp94,-1.19
16,GGAGAAAGAAGCUAGUGAGTT against Gm6787,-2.77 (active)
17,GGAAAUACAGAACACAAGCTT against Plekhm3,2.04 (active)
18,GGCCACAUUGUCCUAUCAGTT against Cdh16,0.0595
19,GGACAGGAAGGUCAUCCCUTT against Sntb2,-0.568
20,GGCUAACACUUAAAUUAGCTT against Atoh8,0.00248
21,GGCAUGAGGGCAAAUGAAATT against 4933434M16Rik,-0.707
22,GGGAACCUCACCAUUAUCATT against Olfr769,-0.413
23,GGUUGUGCAGUUUUAUUUCTT against Tceal1,-0.176
24,GGGCUGUUCCAUUUCUUUATT against Atcay,0.727
25,CCAUACAUAUAGACAAUCCTT against AY358078,0.796
26,GGGAGAAGGUGGAAAUACUTT against Hdgfl3,1.63
27,GGAAAAAUCAGUUUCGUCUTT against Dgkq,0.305

row,Sequence,z-score
1,CGUGGAUGAGAACUAACCUTT against Rpl31,1.24
2,GGUCACCCUCAAGUACCCUTT against Thop1,-0.188
3,UUUACUAGACCUGAUGGCUTT against Olfr815,0.732
4,GGUGACACCCAGAAUGAGCTT against Htatsf1,1.81
5,GGCACAUGGAAUCUUUGAGTT against Edc3,-1.65
6,GCAAAGACAAUCUUUAAGGTT against Pde4d,-0.747
7,GCCAUUCUAAGCUGCCAAATT against Mcat,-0.000938
8,CGCAACAGAUAGUAAAUAUTT against Ufsp2,-1.21
9,GGACCUAAGCAUUUUACAUTT against Traf2,-0.143
10,GGAAGGAAGGAAUAAAACUTT against Fitm2,-0.981
11,GCUAGUAUUCUAAGAUCUUTT against Mpp6,2.25 (active)
12,CCCACAUCCCUAAGUUGUGTT against Kash5,1.55
13,GGACCUUUCUCAACUACUATT against Edem2,-0.706
14,GCUCUGCUAUCGUGAUCUGTT against Kctd13,1.68
15,GGAAAACAAGACUUCAAUCTT against Gypa,0.369
16,CCUAUCAUGUUAAAAACAGTT against Grem2,-1.13
17,GGACAGCUUGUAAAUUGCCTT against Mup21,-2.05 (active)
18,GGAUUUUGUGAAUAAAUGCTT against Map2k1,1.31
19,GGAAAGAUCUACGAGAUCUTT against Unc5a,1.04
20,GGACUCCUAAUGAAUAAUCTT against Wee2,2.06 (active)
21,GGCACGUGAUAAAGGGUUCTT against Pcdha7,2.56 (active)
22,GCCUGAAUUUAGUGUUAAGTT against Hnmt,1.72
23,GCAGAACUUGACCACUGCCTT against Defb2,2.58 (active)
24,GGAUAUCAAAGACAAAGCATT against Vps53,-2.58 (active)
25,GGGUACGUGAAGAAACUUCTT against Meig1,-2.23 (active)
26,GUAAGGUCACCGGGUUGCATT against Lor,0.547
27,GGAGAAGUUUAAGGAGAUUTT against Dnajb5,1.54

# Reference: PubChem BioAssay AID1508600 (Functional Genomics Laboratory (NCATS/FGL), 2020)
